Here are results for 7 compounds from PubChem BioAssay (NCI).

Some test systems named below: SK-MEL-2 melanoma; EKVX NSCLC; SN12C renal; UO-31 renal; TK-10 renal; ACHN renal; CAKI-1 renal; A498 renal; CCRF-CEM leukemia; MOLT-4 leukemia; SR leukemia; RPMI-8226 leukemia; OVCAR-8 ovarian; OVCAR-5 ovarian; OVCAR-4 ovarian; SK-OV-3 ovarian; IGROV1 ovarian; OVCAR-3 ovarian; HS 578T breast; NCI/ADR-RES ovarian.
Common to all, as to test: NCI-60 one-dose screen, 48 h (100 = growth as untreated, 0 = no growth, -100 = all killed)
Holding throughout (conditions): 10 µM

About 83,000 compounds went through this panel and 20% of them were active in at least one assay; those are over-represented in the sample as a whole.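 Interpretation: 100, growth as untreated; towards 0, rising growth inhibition; 0, no net growth; 0 to -100, cell death. Compounds scoring below 10 were considered active.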 Unmarked numbers belong to inactive results. Calls of active or inactive are those of the source.

`CCN(CCCNc1cc2c(c(N)c1S(=O)(=O)O)C(=O)c1ccccc1C2=O)c1ccccc1`: the growth was 103% with SK-MEL-2 melanoma; 103% in the assay on EKVX NSCLC; 87.4% in the assay on SN12C renal; 75.2% in the assay on UO-31 renal; 116% with TK-10 renal; 103% in the assay with ACHN renal. In addition, the growth in the assay with CAKI-1 renal is 95.7%; in the assay on A498 renal, 103%; in the assay with CCRF-CEM leukemia, 102%; in the assay with MOLT-4 leukemia, 108%; in the assay on SR leukemia, 118%; with RPMI-8226 leukemia it was 101%. Moreover, the growth was 96.4% in the assay with OVCAR-8 ovarian; 107% in the assay on OVCAR-5 ovarian; 109% in the assay on OVCAR-4 ovarian; 100% in the assay on SK-OV-3 ovarian; 114% with IGROV1 ovarian; 111% in the assay with OVCAR-3 ovarian. The growth with HS 578T breast is 93.5%; with NCI/ADR-RES ovarian it was 99.8%.

Turning to `O=C(Cn1cc(CO)nn1)Nc1nc2ccccc2s1`, the growth with SK-MEL-2 melanoma is 107%; in the assay with EKVX NSCLC it was 94.1%; in the assay on SN12C renal, 96.5%; in the assay with UO-31 renal it was 72.6%; in the assay on TK-10 renal, 106%; with ACHN renal it was 104%. The growth with CAKI-1 renal was 88.9%; in the assay on A498 renal it was 118%; with CCRF-CEM leukemia, 103%; with MOLT-4 leukemia, 104%; in the assay with SR leukemia, 100%; in the assay on RPMI-8226 leukemia, 107%. Further, the growth with OVCAR-8 ovarian is 99.4%; with OVCAR-5 ovarian, 101%; in the assay on OVCAR-4 ovarian it was 108%; with SK-OV-3 ovarian, 104%; with IGROV1 ovarian, 97.8%; with OVCAR-3 ovarian it was 101%. Moreover, the growth with HS 578T breast is 109%; with NCI/ADR-RES ovarian, 101%.

With `O=C(N/N=C/c1ccc(Cl)cc1)c1ccc(Cc2n[nH]c(=O)c3cccnc23)cc1`, the growth with SK-MEL-2 melanoma was 108%; with EKVX NSCLC, 105%; in the assay on SN12C renal, 100%; in the assay on UO-31 renal it was 74.3%; with TK-10 renal, 107%; in the assay on ACHN renal, 102%. Moreover, the growth in the assay on CAKI-1 renal was 94.8%; in the assay on A498 renal, 131%; with CCRF-CEM leukemia, 107%; in the assay with MOLT-4 leukemia, 98.6%; in the assay on SR leukemia, 135%; with RPMI-8226 leukemia, 117%. Also, the growth in the assay with OVCAR-8 ovarian is 100%; in the assay with OVCAR-5 ovarian it was 99.7%; with OVCAR-4 ovarian, 106%; in the assay on SK-OV-3 ovarian it was 103%; in the assay on IGROV1 ovarian, 102%; with OVCAR-3 ovarian, 106%. Moreover, the growth with HS 578T breast is 108%; with NCI/ADR-RES ovarian, 101%.

`CN(C)CCC1(c2ccccc2)CCN(C)C1=O` (stereo not given): the growth was 95.4% with SK-MEL-2 melanoma; 110% in the assay on EKVX NSCLC; 103% in the assay on SN12C renal; 87.4% in the assay on UO-31 renal; 112% with TK-10 renal; 102% with ACHN renal. For the same compound, the growth in the assay with CAKI-1 renal is 103%; in the assay on A498 renal, 94.1%; in the assay with CCRF-CEM leukemia, 103%; in the assay on MOLT-4 leukemia, 95.6%; with SR leukemia it was 112%; in the assay with RPMI-8226 leukemia it was 108%. The growth is 104% in the assay with OVCAR-8 ovarian; 107% with OVCAR-5 ovarian; 113% in the assay on OVCAR-4 ovarian; 100% in the assay on SK-OV-3 ovarian; 109% with IGROV1 ovarian; 99.5% with OVCAR-3 ovarian. Moreover, the growth in the assay with HS 578T breast was 108%; with NCI/ADR-RES ovarian, 103%.

`O=C(/C=C/c1cccc(B(O)O)c1)c1cccc(B(O)O)c1`: the growth in the assay with SK-MEL-2 melanoma was 44.8%; in the assay on EKVX NSCLC it was 56.3%; in the assay on SN12C renal, -3.76% (active); with UO-31 renal, -82.5% (active); in the assay with TK-10 renal, -11.7% (active); with ACHN renal, 0.0369% (active). Further, the growth is -8.72% (active) in the assay with CAKI-1 renal; 65.5% with A498 renal; -13.8% (active) in the assay on CCRF-CEM leukemia; 2.84% (active) in the assay on MOLT-4 leukemia; 3.2% (active) in the assay with SR leukemia; 48.2% with RPMI-8226 leukemia. For the same compound, the growth was -12.2% (active) with OVCAR-8 ovarian; -12% (active) in the assay with OVCAR-5 ovarian; 53.9% in the assay with OVCAR-4 ovarian; 3.23% (active) with SK-OV-3 ovarian; 26.7% with IGROV1 ovarian; -28.2% (active) in the assay with OVCAR-3 ovarian. In addition, the values for the growth with HS 578T breast and in the assay on NCI/ADR-RES ovarian were 16.9% and 8.08% (active), respectively.

For `O=S(=O)(Oc1ccc(-c2ccc3sccc3c2)cc1)c1ccc(F)cc1`, the growth was 114% with SK-MEL-2 melanoma; 91.5% with EKVX NSCLC; 96.5% in the assay with SN12C renal; 92.2% in the assay with UO-31 renal; 93.7% with TK-10 renal; 107% in the assay on ACHN renal. Moreover, the growth in the assay on CAKI-1 renal was 82.7%; with A498 renal, 95.3%; in the assay with CCRF-CEM leukemia it was 86.1%; with MOLT-4 leukemia, 89.4%; with SR leukemia it was 86.3%; in the assay with RPMI-8226 leukemia, 96.4%. Moreover, the growth was 106% with OVCAR-8 ovarian; 102% with OVCAR-5 ovarian; 100% in the assay on OVCAR-4 ovarian; 107% in the assay on SK-OV-3 ovarian; 104% in the assay on IGROV1 ovarian; 110% with OVCAR-3 ovarian. The growth in the assay on HS 578T breast was 112%; with NCI/ADR-RES ovarian, 95.8%.

Turning to `COc1cc(/C=C/c2cc(/C=C/c3ccc(O)c(OC)c3)n(C(=O)Nc3ccccc3Cl)n2)ccc1O`, the growth with SK-MEL-2 melanoma is -12.3% (active); with EKVX NSCLC, 17.7%; with SN12C renal, 14.2%; with UO-31 renal it was -34.8% (active); in the assay on TK-10 renal it was 16.1%; in the assay on ACHN renal, 12.8%. The growth was 7.29% (active) in the assay with CAKI-1 renal; -11.8% (active) in the assay with A498 renal; -4.54% (active) in the assay with CCRF-CEM leukemia; -4.57% (active) in the assay with MOLT-4 leukemia; -17.7% (active) in the assay with SR leukemia; -22.3% (active) in the assay on RPMI-8226 leukemia. Moreover, the growth is 1.5% (active) with OVCAR-8 ovarian; 13.2% in the assay with OVCAR-5 ovarian; 6.59% (active) in the assay with OVCAR-4 ovarian; -33.3% (active) with SK-OV-3 ovarian; -6.58% (active) in the assay with IGROV1 ovarian; -26.8% (active) in the assay on OVCAR-3 ovarian. Further, the values for the growth with HS 578T breast and in the assay on NCI/ADR-RES ovarian were -4.71% (active) and 20.8%, respectively.
